Source: PubChem
HT1080 IDH1KD tx – HT-1080 IDH1 knockdown cell toxicity (counter line). actives 2% (n = 360,000). HT-1080 IDH1 knockdown viability, ATP luminescence, 48 h. Potency, µM (titrated, usually from 46.1 µM), without a hit: at the top dose activity, negative = toxicity, usual class: cytotoxic. AID 686971;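 also: potency is read from the fitted curve at half-maximal effect; 0% = DMSO wells and -100% = cell-free medium wells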
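Cytotoxicity counter-line: IDH1KD HT-1080, 48 h, CellTiter-Glo. Curves classed by r2, magnitude and activity.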
IL-1B inflam inh – inhibitors of inflammasome signaling (IL-1 beta secretion). THP-1 LPS/ATP IL-1B secretion, AlphaLISA, 16 h; active compounds read low. activity change, % at 57.5 µM. actives 4.7% (n = 360,000). AID 743279; in the data active = activity change below about -50%; inconclusive = mostly about -30% to -49%
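THP-1 cells pretreated 1 hr with compounds (up to 57.5 uM final), then stimulated with LPS (250 ng/mL final) plus ATP (1.25 mM final); secreted IL-1B measured by AlphaLISA after 16 hr, decreased signal indicating inhibition.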
ALOX12 inh – inhibitors of human 12S-lipoxygenase ALOX12. actives 1.1% (n = 580,000). purified 12hLO, xylenol orange hydroperoxide absorbance. AID 1671190. Potency, µM (doses to about 108 µM), inactives show top-dose activity change, negative = inhibition, hits mostly inhibitors; also: potency is read from the fitted curve at half-maximal effect
Target sequence (P18054 whole entry, looked up): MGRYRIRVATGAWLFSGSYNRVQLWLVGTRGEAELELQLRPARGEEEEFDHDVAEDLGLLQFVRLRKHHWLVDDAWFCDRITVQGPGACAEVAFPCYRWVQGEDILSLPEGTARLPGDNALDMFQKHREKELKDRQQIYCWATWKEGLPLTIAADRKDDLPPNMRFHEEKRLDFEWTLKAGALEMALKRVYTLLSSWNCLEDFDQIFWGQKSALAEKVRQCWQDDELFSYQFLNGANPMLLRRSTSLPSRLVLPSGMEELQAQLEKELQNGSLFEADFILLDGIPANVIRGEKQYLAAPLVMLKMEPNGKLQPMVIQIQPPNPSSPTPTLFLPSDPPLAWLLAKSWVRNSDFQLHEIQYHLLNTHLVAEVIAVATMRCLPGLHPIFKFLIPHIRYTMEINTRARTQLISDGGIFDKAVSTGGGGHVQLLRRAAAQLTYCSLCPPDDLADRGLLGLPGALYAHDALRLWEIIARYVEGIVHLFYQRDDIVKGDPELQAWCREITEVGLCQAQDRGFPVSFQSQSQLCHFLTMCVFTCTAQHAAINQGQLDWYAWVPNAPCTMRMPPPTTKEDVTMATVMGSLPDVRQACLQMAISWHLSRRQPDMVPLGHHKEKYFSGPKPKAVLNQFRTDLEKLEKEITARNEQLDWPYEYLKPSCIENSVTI
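Purified human 12hLO (150 nM final) in 25 mM Hepes, 0.01% Triton X-100, pH 7.0 was preincubated 15 min at room temperature with compound. Then 40 uM arachidonic acid was added, 30 min. Hydroperoxide was read by Fe-XO absorbance ratio 573/405 nm.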
TDP1 cell noCPT – qHTS for Inhibitors of human tyrosyl-DNA phosphodiesterase 1 (TDP1): qHTS in cells in absence of CPT; actives 15% (n = 420,000); Potency, µM (doses to about 46.2 µM), inactives show top-dose activity change, negative = growth inhibition, usual class: inhibitors; DT40 Tdp1-/- hTDP1 cells, no CPT, ATP luminescence, 48 h; also: potency is read from the fitted curve at half-maximal effect; nearly all actives have a fitted effect of over 55% in size
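Seeded 400 DT40-hTDP1 cells/well (vehicle DMSO, no 20 nM CPT); pinned compounds; ≥48 hr at 37 °C; CellTiter-Glo luminescence as viability measure.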
HT1080NT lethal – kills 2HG-producing HT-1080-NT fibrosarcoma cells. HT-1080-NT fibrosarcoma viability, CellTiter-Glo ATP luminescence, 48 h. Potency, µM (series often up to 46.1 µM), without a hit: at the highest dose activity, negative = less viability, hits mostly cytotoxic. actives 1.6% (n = 360,000). AID 686970;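 also: NT is the 2HG producing partner of a matched IDH1 knockdown line; potency is read from the fitted curve at half-maximal effect; 0% = DMSO-treated cells and -100% = media-only wells without cells; nearly all actives have a fitted effect of over 55% in size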
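Viability by CellTiter-Glo luminescence after 48 h compound exposure at 37C of HT-1080-NT cells (750/well, RPMI, 5% FBS). % activity scaled between DMSO wells and medium-only wells, then curve-fitted and categorized by curve class.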
DT40 TDP1 CPT – DT40-hTDP1 cell growth loss with CPT; actives 12% (n = 420,000); AID 686979; Potency, µM (series often up to 46.2 µM), for the others: top-dose activity change, negative = growth inhibition, most hits filed as inhibitors; chicken DT40 Tdp1-/-;hTDP1 cells + 20 nM CPT, ATP luminescence, 48 h; also: potency is read from the fitted curve at half-maximal effect; nearly all actives have a fitted effect of over 55% in size
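Cell growth measured by CellTiter-Glo luminescence after a minimum 48 h, 37 C compound exposure with 20 nM CPT in Tdp1-knockout DT40 cells stably expressing hTDP1, seeded 400/well; qHTS titration format.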
* hit, by the source's call; u = inconclusive; x = not tested or not shown; [ ] = dose if it differs, or a comment. Many of the other results were omitted from the sample, so hits are more common in it than they were. Unless noted, calls follow the shape of the dose curve; as a rule, active = well fitted curve in the direction sought with a large enough effect; inconclusive = small, poorly fitted or top-dose-only effect, or another doubt; inactive = no such curve, though single readings can be large; an effect the other way counts as inactive or inconclusive. Unless noted, % is scaled to controls: 0 for no effect and ±100 for the full control effect.

SMILES	HT1080 IDH1KD tx	IL-1B inflam inh	ALOX12 inh	TDP1 cell noCPT	HT1080NT lethal	DT40 TDP1 CPT
CCC1(N2CCN(S(=O)(=O)c3cc(F)ccc3C)CC2)CCN(C(=O)NC)C1 (stereo not drawn)	x	x	-21%	x	x	x
O=C(CSc1nc(=O)n(CCN2CCOCC2)c2c1CCC2)Nc1ccc(OC(F)(F)F)cc1	-14%	-75*	u	-25%	u	13%
O=S(=O)(c1cccnc1)N1CC(c2noc(C3CCCN3CC3CC3)n2)C1 (stereo not drawn)	x	x	55%	x	x	x
CCOC(=O)c1cccc(NS(=O)(=O)c2cc(Br)cc3c2N(C(=O)C2CC2)CC3)c1	x	x	-7%	23µM*	x	u
COc1ccc(C(=O)N2CCC(c3nc4ccccc4s3)CC2)cc1Cl	x	x	-18%	10µM*	x	26µM*
COc1cccc(NC(=O)CSc2ccc(-c3sc(C)nc3C)nn2)c1	-15%	-20	-13%	15µM*	-11%	15µM*
COc1ccc(C=C2SC(=S)NC2=O)cc1	-24%	-15	-26%	18µM*	-19%	u
CCN(CC)C(=O)c1cccc(-c2csc(C(C)(O)c3ccc(OC)cc3)n2)c1 (stereo not drawn)	u	4	10%	4.6µM*	5.8µM*	5.8µM*
CC12CC[C@@](C(=O)O)(C(=O)C1=O)C2(C)C	x	x	7%	4%[9.04 µM]	x	20%[9.04 µM]
O=C(CC[C@H]1NC(=O)c2ccccc2NC1=O)Nc1n[nH]c(Cc2ccc(F)cc2)n1	x	x	21%	x	x	x
CC(=O)NC1(C)CN(Cc2ccc(-c3cccc(C(F)(F)F)c3)nc2)C1	x	x	-3%[176 µM]	x	x	x
O=C(CC1Sc2ccccc2NC1=O)NNc1ccc(Cl)cc1Cl (stereo not drawn)	u	-58*	-21%	u	u	u
CCc1ccccc1NC(=O)N1CCc2c([nH]c3ccccc23)C1c1ccc(C)cc1 (stereo not drawn)	x	x	-27%	15µM*	x	16µM*
CCOc1ccccc1NC(=O)CCc1c(C)nn(-c2ccc(N3CCCCC3)nn2)c1C	-12%	-14	-8%	16µM*	-1%	23µM*
COc1cc(OC)c2c(-c3ccccc3)cc(=O)oc2c1C(CCN1CCOCC1)c1ccc2c(c1)OCO2 (stereo not drawn)	u	-15	u	u	23µM*	15µM*
Cc1ccc(CN2CCc3nc(C4CC4)nc(-c4ccc(O)cc4)c3C2)cc1	x	x	-20%	x	x	x
COc1cccc(CCNC(=O)c2c(O)nc3ccccn3c2=O)c1	x	x	0%	21µM*	x	23µM*
CCCN(CCC)C(=O)c1cc([N+](=O)[O-])cc2c1-c1ccc([N+](=O)[O-])cc1C2=C(C#N)C#N	8%	0	107%	2.9µM*	16%	5.2µM*
CCOc1ccccc1NC(=O)c1c(NC(=O)CCC(=O)O)sc2c1CCCCC2	9%	0	u	-16%	1%	-25%
O=C(Nc1ccc(N2CCN(c3ccc(C(F)(F)F)cn3)CC2)nc1)c1cccs1	12%	14	25%	1%	19%	3%
O=C(COC(=O)CNC(=O)c1ccco1)Nc1ncc(Cl)cc1Cl	11%	-6	u	4%	2%[9.24 µM]	-5%
CCOc1ccc(NC(=O)COc2ccc(C(C)C)cc2-n2cnnc2)cc1	x	x	14%	x	x	x
O=C(NNC(=O)c1ccccc1Cl)c1ccccc1Cl	5%	1	121%	-1%	4%	-2%
Cc1ccc([N+](=O)[O-])cc1S(=O)(=O)N1CCNCC1	-7%	-5	2%	u	6%	u
COc1cc(C(=O)O/N=C(\N)Cc2ccc([N+](=O)[O-])cc2)cc(OC)c1OC	u	-3	7%	15µM*	u	3.7µM*
SMILES	HT1080 IDH1KD tx	IL-1B inflam inh	ALOX12 inh	TDP1 cell noCPT	HT1080NT lethal	DT40 TDP1 CPT
OC(c1cccc(Cl)c1)c1nc(-c2csc3ccccc23)cs1 (stereo not drawn)	u	13	-5%	u	u	15µM*
COc1ccc(NCc2ccccc2[N+](=O)[O-])cc1OC	1%	-1	-27%	16µM*	-5%	16µM*
CCOc1ccc(NS(=O)(=O)c2cc(C(=O)N3CCCC3)ccc2Cl)cc1	-5%	12	u	-29%	0%	-23%
CC(=O)N1c2ccc(S(=O)(=O)NCCC(=O)Nc3ncccc3C)cc2CC1C (stereo not drawn)	3%	13	0%	18%	2%	-17%
COc1ccccc1C(=O)NNC(=O)c1ccccc1Br	8%	34	27%	8%	2%	-7%
CC1CCN(CC2CCCCCN2C(=O)Nc2ccc3c(c2)OCCO3)CC1 (stereo not drawn)	x	x	7%	x	x	x
CCn1c(SCC(=O)Nc2ccc3ccccc3c2)nnc1-c1cc2ccccc2o1	x	x	-3%	x	x	x
COc1ccc(OC)c(/C(O)=C/C(=O)C(=O)Nc2ccccc2OC)c1	1%	21	7%	18µM*	4%	u
Cn1c(=O)c2ccccc2n2c(CCl)nnc12	u	-17	-9%	15µM*	u	12µM*
COc1ccc(Cl)cc1NC(=O)NCC1CCN(C(=O)OC(C)(C)C)CC1	-31%	-55*	7%	-15%	-18%	-7%
CCCCc1cc(=O)oc2c(C)c(OCC(=O)NCc3cccnc3)ccc12	x	x	7%	x	x	x
CSc1ccccc1OCc1cc(C(=O)N(C)Cc2ccc(C)o2)no1	1%	-67*	u	u	-1%	16µM*
O=C(CCNS(=O)(=O)c1ccc2c(c1)CCN2C(=O)C1CC1)N1CCN(c2cccc(Cl)c2)CC1	x	x	-3%	9.2µM*	x	5.8µM*
CCOC(=O)C1(CCOc2ccccc2)CCN(Cc2cccc(OCCO)c2)CC1	-10%	-15	4%	u	1%	u
CC1CCN(C(=S)NC(=O)c2cccs2)CC1	-28%	33	-24%	u	-2%	u
C/C(=N\NC(=O)CSCc1ccc([N+](=O)[O-])cc1)c1cccc(Br)c1	-7%	-8	-18%	18µM*	-12%	10µM*
Clc1ccc(COc2cccc(CNc3nn[nH]n3)c2)c(Cl)c1	x	x	5%	x	x	x
